Measurements reported in the supplement of paper PMC7380943.

system: CLZ3 (HCA2 human fibroblast dual HR-NHEJ reporter); test: NHEJ repair efficiency (GFP+ cells) relative to control (log10 fold); higher = more non-homologous end joining; conditions: 5 µM; doxycycline 0.5 ug/mL
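Also: compound given one day ahead of doxycycline, which switches on I-SceI endonuclease to cut the chromosomally integrated reporter and create DSBs.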

Row | Compound | NHEJ repair efficiency (log10)
1 | CCCCCCCCCCCCCCCC(=O)O [Palmitic Acid] | 0.0513
2 | O=c1c(O[C@@H]2O[C@H](CO)[C@@H](O)[C@H](O)[C@H]2O)c(-c2ccc(O)cc2)oc2cc(O)cc(O)c12 [Astragalin] | -0.0677
3 | O=C(/C=C/c1ccc(O)c(O)c1)O[C@H](Cc1ccc(O)c(O)c1)C(=O)O [Rosmarinicacid] | -0.275
4 | C[C@H]1O[C@H](O[C@@H]2[C@@H](O)[C@H](OCCc3ccc(O)c(O)c3)O[C@H](CO[C@H]3OCC(O)(CO)[C@@H]3O)[C@H]2OC(=O)/C=C/c2ccc(O)c(O)c2)[C@@H](O)[C@@H](O)[C@@H]1O (stereo not given in full) [Forsythoside B] | 0.0465
5 | C=C(C)[C@H](CC=C(C)C)Cc1c(O)cc(OC)c2c1O[C@H](c1ccc(O)cc1O)CC2=O [Kurarinone] | 0.0108
6 | COc1cccc(OC)c1C(=O)OCc1cc(O)ccc1O[C@@H]1O[C@H](CO)[C@@H](O)[C@H](O)[C@H]1O [Curculigoside] | 0.0105
7 | COc1cc2ccc(=O)oc2cc1OC [Scoparone] | 0.0322
8 | O=c1c(-c2ccc(O)cc2)coc2c([C@@H]3O[C@H](CO)[C@@H](O)[C@H](O)[C@H]3O)c(O)ccc12 [Puerarin] | 0.0163
9 | CN[C@@H](C)[C@H]1[C@H](O)C[C@@]2(C)[C@@H]3CC[C@H]4C(C)(C)[C@@H](NC)CC[C@@]45C[C@@]35CC[C@]12C [Cyclovirobuxine D] | -0.023
10 | O=c1cc(-c2ccc(O[C@@H]3O[C@H](CO)[C@@H](O)[C@H](O)[C@H]3O)cc2)oc2cc(O)c([C@@H]3O[C@H](CO)[C@@H](O)[C@H](O)[C@H]3O[C@@H]3OC[C@H](O)[C@H](O)[C@H]3O)c(O)c12 [Vaccarin] | -0.0315
11 | CC(/C=C/C=C(\C)C(=O)O[C@@H]1O[C@H](CO)[C@@H](O)[C@H](O)[C@H]1O)=C\C=C\C=C(C)\C=C\C=C(/C)C(=O)O[C@@H]1O[C@H](CO[C@@H]2O[C@H](CO)[C@@H](O)[C@H](O)[C@H]2O)[C@@H](O)[C@H](O)[C@H]1O [Crocin Ii] | -0.0199
12 | O=C(O)/C=C/c1ccc(O)cc1 [P-Coumaric Acid] | 0.1
13 | COC(=O)c1ccc(O)cc1 [Methylparaben] | 0.0529
14 | O=C(O)c1cc(O)c2c(c1)[C@@H]([C@H]1c3cc(C(=O)O)cc(O)c3C(=O)c3c(O[C@@H]4O[C@H](CO)[C@@H](O)[C@H](O)[C@H]4O)cccc31)c1cccc(O[C@@H]3O[C@H](CO)[C@@H](O)[C@H](O)[C@H]3O)c1C2=O [Sennoside B] | -0.162
15 | O=c1c(O[C@@H]2O[C@H](CO)[C@H](O)[C@H](O)[C@H]2O)c(-c2ccc(O)c(O)c2)oc2cc(O)cc(O)c12 [Hyperoside] | 0.0115
16 | COc1ccc(-c2oc3c(CC=C(C)C)c(O[C@@H]4O[C@H](CO)[C@@H](O)[C@H](O)[C@H]4O)cc(O)c3c(=O)c2O[C@@H]2O[C@@H](C)[C@H](O)[C@@H](O)[C@H]2O)cc1 [Icariine] | -0.13
17 | C=C1CCC[C@]2(C)C[C@@H]3OC(=O)C(C)=C3C[C@@H]12 [Atractylenolide Ii] | -0.0767
18 | COC(=O)C1=CO[C@@H](O[C@@H]2O[C@H](CO)[C@@H](O)[C@H](O)[C@H]2O)[C@H]2[C@@H]1[C@H](O)C[C@]2(C)O [Shanzhiside methylester] | 0.193
19 | CC1=C[C@]2(O)O[C@@]3(CC2=C(C)C)[C@@H](C)CC[C@@H]13 [Curcumenol] | 0.129
20 | CN1Cc2c(ccc3c2OCO3)[C@@]2(C)[C@@H](O)Cc3cc4c(cc3[C@@H]12)OCO4 [Corynoline] | -0.128

Row | Compound | NHEJ repair efficiency (log10)
21 | C=CCc1ccc(O)c(OC)c1 [Eugenol] | 0.027
22 | CC(C)=CCC[C@](C)(O[C@@H]1O[C@H](CO)[C@@H](O)[C@H](O)[C@H]1O)[C@H]1CC[C@]2(C)[C@@H]1[C@H](O)C[C@@H]1[C@@]3(C)CC[C@H](O)C(C)(C)[C@@H]3[C@@H](O[C@@H]3O[C@H](CO)[C@@H](O)[C@H](O)[C@H]3O[C@@H]3O[C@@H](C)[C@H](O)[C@@H](O)[C@H]3O)C[C@]12C [Ginsenoside Re] | -0.152
23 | O=C(/C=C/c1ccc(O)c(O)c1/C=C/c1ccc(O)c(O)c1)O[C@H](Cc1ccc(O)c(O)c1)C(=O)O [Salvianolic Acid A] | 0.0713
24 | COc1cc(O)c2c(=O)c(O[C@@H]3O[C@H](CO)[C@@H](O)[C@H](O)[C@H]3O)c(-c3ccc(O[C@@H]4O[C@H](CO)[C@@H](O)[C@H](O)[C@H]4O)cc3)oc2c1 [Complanatoside] | -0.0413
25 | COc1cc(-c2coc3cc4c(c(OC)c3c2=O)OCO4)cc(OC)c1OC [Irisflorentin] | -0.0524
26 | O=C1c2c(O)cccc2C([C@@H]2O[C@H](CO)[C@@H](O)[C@H](O)[C@H]2O)c2cc(CO)cc(O)c21 (stereo not given in full) [Barbaloin] | 0.0217
27 | CC(C)[C@@H](C)/C=C/[C@@H](C)[C@H]1CC[C@H]2C3=CC=C4C[C@@H](O)CC[C@]4(C)[C@H]3CC[C@]12C [Ergosterol] | 0.00511
28 | COc1cc2c(c(OC)c1OC)-c1c(cc3c(c1OC)OCO3)C[C@H](C)[C@@](C)(O)C2 [Schizandrol B] | -0.0319
29 | Oc1ccc2c(c1)OC[C@]1(O)Cc3cc(O)c(O)cc3[C@H]21 [Brazilin] | -0.0322
30 | C[C@H](N)C(=O)O [Alanine] | 0.113
31 | O=c1c(O)c(-c2cc(O)c(O)c(O)c2)oc2cc(O)cc(O)c12 [Myricetin] | 0.0547
32 | C=C1C[C@@]23CC[C@H]4[C@@](C)(CCC[C@@]4(C)C(=O)O[C@@H]4O[C@H](CO)[C@@H](O)[C@H](O)[C@H]4O)[C@@H]2CC[C@]1(O[C@@H]1O[C@H](CO)[C@@H](O)[C@H](O)[C@H]1O[C@@H]1O[C@H](CO)[C@@H](O)[C@H](O)[C@H]1O)C3 [Stevioside] | 0.149
33 | O=C(/C=C/c1ccc(O)c(O)c1)O[C@@H]1CC(O)(C(=O)O)C[C@@H](OC(=O)/C=C/c2ccc(O)c(O)c2)C1O (stereo not given in full) [Isochlorogenic acid A] | 0.0485
34 | COc1ccc(-c2cc(=O)c3c(O)c(OC)c(O)cc3o2)cc1 [Pectolinarigenin] | -0.0149
35 | CC1(C)[C@@H](O)CC[C@]2(C)[C@H]3C(=O)C=C4[C@@H]5C[C@@](C)(C(=O)O)CC[C@]5(C)CC[C@@]4(C)[C@]3(C)CC[C@@H]12 [Glycyrrhetinic Acid] | 0.0065
36 | CCCCCCCCCC(=O)CC(O)S(=O)(=O)O (stereo not given) [Sodium Houttuyfonate] | 0.024
37 | C=C1CC[C@@H]2[C@](C)(CO)[C@H](O)CC[C@@]2(C)[C@H]1C/C=C1\C=COC1=O [Dehydroandrographolide] | 0.015
38 | COc1ccc(-c2oc3cc(OC)c(OC)c(O)c3c(=O)c2OC)cc1O [Vitexicarpin] | -0.0426
39 | CC(C)(O)CCc1c(O)cc(O)c2c(=O)c(O)c(-c3ccc(O)cc3)oc12 [Noricaritin] | -0.112
40 | C[N+](C)(C)C[C@H](O)CC(=O)[O-] [L-Carnitine] | -0.0644
